Holding throughout (experiment): glycan array binding signal (z-score within array); higher = stronger binding
Holding throughout (conditions): glycan notation: IUPAC condensed, linker removed

Test [1] addresses Fuc(a1-2)Gal(b1-4)GlcNAc. The method in brief: (§1)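 Columns mapping to the same glycan were averaged after glycan names were converted to IUPAC-condensed notation. The data come from 3228 arrays in the Consortium for Functional Glycomics database, limited to those with an available protein sequence. Binding is reported as a within-array Z-score averaged across arrays of one protein sequence and across linkers.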

In test [2] the target is Fuc(a1-2)Gal(b1-4)GlcNAc(b1-3)Gal(b1-4)GlcNAc(b1-3)Gal(b1-4)GlcNAc. Put shortly:
as §1

Test [3] has as its target Fuc(a1-2)[Gal(a1-3)]Gal. The method in brief:
as §1

Test [4] deals with Gal(a1-3)Gal(b1-4)GlcNAc. The method in brief: as §1
Test [5] concerns the target Gal(a1-3)[Gal(a1-4)]Gal(b1-4)GlcNAc. The method in brief:
as §1

Test [6] addresses Gal(b1-4)GlcNAc(b1-6)GalNAc. Put shortly:
as §1

The target in test [7] is Gal3S(b1-4)Glc. Put shortly: as §1
In test [8] the target is Gal4S(b1-4)GlcNAc. The method in brief: as §1
The target in test [9] is Gal6S(b1-4)Glc. The method in brief:
as §1

Test [10] concerns the target GlcNAc(b1-3)[GlcNAc(b1-6)]GlcNAc(b1-4)GlcNAc. The method in brief:
as §1

Test [11] addresses Man(a1-2)Man(a1-2)Man(a1-6)[Man(a1-3)]Man. Put shortly: as §1
For test [12], the target named is Neu5Ac(a2-3)Gal(b1-4)GlcNAc(b1-3)Gal(b1-4)GlcNAc(b1-3)Gal(b1-4)GlcNAc. Put shortly: as §1
In test [13] the target is Neu5Ac(a2-3)Gal(b1-4)[Fuc(a1-3)]GlcNAc. The method in brief:
as §1

The sample as a whole holds a higher share of the strongest signals than the screen did.

The values that follow come from the supplement of paper PMC8728848.

B1: RegIIIalpha (Mus musculus), O09037 (protein)
chain: MLPHLVLNSISWMLLSCLLFVFQVQGEDFQKEVPSPRTSCPMGYKAYRSHCYALVMTPKSWFQADLVCQKRPSGHLVSILSGGEASFVSSLVNGRVDNYQDIWIGLHDPTMGQQPNGGGWEWSNSDVLNYLNWDGDPSSTVNRGHCGSLTASSGFLKWGDYYCDGTLPFVCKFKQ
With B1, the “glycan array binding signal (z-score)” value was -0.094 in [1]; 0.048 in test [2]; -0.098 in test [3]; -0.089 in test [4]; 0.002 in test [5]; -0.096 in test [6]. Moreover, the “glycan array binding signal (z-score)” value in test [7] was -0.096; in test [8], 0.116; in test [9], -0.072; in [10], -0.081; in test [11] it was -0.092; in test [12], 0.002. Besides, the “glycan array binding signal (z-score)” value in test [13] is -0.054.
